Experimental data reported in article PMC7862700, “An all-to-all approach to the identification of sequence-specific readers for epigenetic DNA modifications on cytosine”.

Columns and labels:
Experiment in all cases: DAPPL (digital affinity profiling via proximity ligation, sequencing); 10 mM Tris-HCl pH 7.5, 50 mM NaCl, 1 mM DTT, 4% glycerol, room temperature, 30 min; GST-TFs on glutathione beads, 16-mer random dsDNA library, 0.1% formaldehyde crosslink after washing; high values mean tight binding
[1] = biological target: T1, FEV (Homo sapiens, UniProt Q99581 1-238); conditions: protein: recombinant; tags: N-terminal GST; dsDNA, one strand shown
T1 sequence: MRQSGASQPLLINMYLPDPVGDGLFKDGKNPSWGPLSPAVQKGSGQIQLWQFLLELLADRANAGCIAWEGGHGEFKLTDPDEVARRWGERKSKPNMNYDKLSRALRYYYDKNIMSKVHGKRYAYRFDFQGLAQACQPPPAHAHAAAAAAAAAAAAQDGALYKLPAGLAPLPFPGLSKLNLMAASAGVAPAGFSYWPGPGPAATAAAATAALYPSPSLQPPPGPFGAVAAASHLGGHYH
Method in brief: (§1)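 Yeast served to express human transcription factors as GST fusions, which were then captured on glutathione beads and labelled with DNA barcodes. Pooled with a tag-only sample, they were incubated with 200 nmole of a 16-mer random double-stranded DNA library for 30 min at room temperature in Tris/NaCl/DTT/glycerol buffer, washed, crosslinked with 0.1% formaldehyde, ligated by proximity, amplified by PCR and sequenced. Dividing each hexamer's read frequency for a factor by its frequency for the tag-only sample gives the binding signal.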

[2] = biological target: ETV5 (Homo sapiens, UniProt P41161 1-510); conditions: protein: recombinant; tags: N-terminal GST; dsDNA, one strand shown
Method in brief: as §1

[3] = biological target: HSF1 (Homo sapiens, UniProt Q00613 1-529); conditions: protein: recombinant; tags: N-terminal GST; chain copies: 3; dsDNA, one strand shown
Method in brief: as §1

[4] = biological target: T2, SPIC (Homo sapiens, UniProt Q8N5J4 1-248); conditions: protein: recombinant; tags: N-terminal GST; dsDNA, one strand shown
T2 sequence: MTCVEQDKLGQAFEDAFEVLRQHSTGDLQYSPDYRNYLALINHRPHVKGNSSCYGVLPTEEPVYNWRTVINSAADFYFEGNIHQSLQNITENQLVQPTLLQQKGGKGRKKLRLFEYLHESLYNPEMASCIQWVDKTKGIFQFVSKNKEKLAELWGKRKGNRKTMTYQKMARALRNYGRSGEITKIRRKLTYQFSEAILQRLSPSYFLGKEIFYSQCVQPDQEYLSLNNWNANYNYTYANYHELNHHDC
Method in brief: as §1

[5] = biological target: ELF4 (Homo sapiens, UniProt Q99607 1-663); conditions: protein: recombinant; tags: N-terminal GST; dsDNA, one strand shown
Method in brief: as §1

[6] = biological target: T3, ELK4 (Homo sapiens, UniProt P28324-2 1-405); conditions: protein: recombinant; tags: N-terminal GST; dsDNA, one strand shown
T3 sequence: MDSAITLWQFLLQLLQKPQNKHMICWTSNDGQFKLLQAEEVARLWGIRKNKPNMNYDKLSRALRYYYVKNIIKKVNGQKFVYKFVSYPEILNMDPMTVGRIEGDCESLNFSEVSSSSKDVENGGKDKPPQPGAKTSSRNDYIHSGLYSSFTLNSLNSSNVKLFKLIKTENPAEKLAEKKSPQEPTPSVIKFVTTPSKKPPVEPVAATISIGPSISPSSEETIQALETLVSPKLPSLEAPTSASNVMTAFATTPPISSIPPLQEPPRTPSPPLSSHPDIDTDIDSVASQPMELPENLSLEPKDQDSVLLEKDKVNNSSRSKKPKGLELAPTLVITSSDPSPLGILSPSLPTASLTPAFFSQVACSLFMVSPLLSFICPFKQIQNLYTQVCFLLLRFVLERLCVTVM
Method in brief: as §1

[7] = biological target: T4, ETV2 (Homo sapiens, UniProt O00321 1-342); conditions: protein: recombinant; tags: N-terminal GST; dsDNA, one strand shown
T4 sequence: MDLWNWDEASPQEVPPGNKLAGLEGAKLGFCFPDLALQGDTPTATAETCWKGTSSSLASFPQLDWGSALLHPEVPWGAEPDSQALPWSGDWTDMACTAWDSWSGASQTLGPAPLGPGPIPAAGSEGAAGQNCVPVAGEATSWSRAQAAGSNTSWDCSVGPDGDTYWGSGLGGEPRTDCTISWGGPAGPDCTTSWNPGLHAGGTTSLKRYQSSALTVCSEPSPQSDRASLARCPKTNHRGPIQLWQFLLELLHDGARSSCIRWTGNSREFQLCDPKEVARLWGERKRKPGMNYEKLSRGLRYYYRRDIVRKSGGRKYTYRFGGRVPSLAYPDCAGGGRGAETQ
Method in brief: as §1

[8] = biological target: T5, ELF3 (Homo sapiens, UniProt P78545 1-371); conditions: protein: recombinant; tags: N-terminal GST; dsDNA, one strand shown
T5 sequence: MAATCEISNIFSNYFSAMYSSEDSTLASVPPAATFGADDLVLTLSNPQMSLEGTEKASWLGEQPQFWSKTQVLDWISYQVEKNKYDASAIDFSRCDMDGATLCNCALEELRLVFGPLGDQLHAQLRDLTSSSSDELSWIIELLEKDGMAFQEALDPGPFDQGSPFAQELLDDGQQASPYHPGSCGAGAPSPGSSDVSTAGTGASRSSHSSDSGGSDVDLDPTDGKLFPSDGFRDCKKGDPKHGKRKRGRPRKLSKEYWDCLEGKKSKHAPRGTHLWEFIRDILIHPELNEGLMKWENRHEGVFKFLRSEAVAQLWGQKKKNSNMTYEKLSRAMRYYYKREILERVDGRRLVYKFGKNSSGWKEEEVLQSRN
Method in brief: as §1

[9] = biological target: ETV1 (Homo sapiens, UniProt P50549 1-477); conditions: protein: recombinant; tags: N-terminal GST; dsDNA, one strand shown
Method in brief: as §1

[10] = biological target: T6, ERF (Homo sapiens, UniProt P50548 1-548); conditions: protein: recombinant; tags: N-terminal GST; dsDNA, one strand shown
T6 sequence: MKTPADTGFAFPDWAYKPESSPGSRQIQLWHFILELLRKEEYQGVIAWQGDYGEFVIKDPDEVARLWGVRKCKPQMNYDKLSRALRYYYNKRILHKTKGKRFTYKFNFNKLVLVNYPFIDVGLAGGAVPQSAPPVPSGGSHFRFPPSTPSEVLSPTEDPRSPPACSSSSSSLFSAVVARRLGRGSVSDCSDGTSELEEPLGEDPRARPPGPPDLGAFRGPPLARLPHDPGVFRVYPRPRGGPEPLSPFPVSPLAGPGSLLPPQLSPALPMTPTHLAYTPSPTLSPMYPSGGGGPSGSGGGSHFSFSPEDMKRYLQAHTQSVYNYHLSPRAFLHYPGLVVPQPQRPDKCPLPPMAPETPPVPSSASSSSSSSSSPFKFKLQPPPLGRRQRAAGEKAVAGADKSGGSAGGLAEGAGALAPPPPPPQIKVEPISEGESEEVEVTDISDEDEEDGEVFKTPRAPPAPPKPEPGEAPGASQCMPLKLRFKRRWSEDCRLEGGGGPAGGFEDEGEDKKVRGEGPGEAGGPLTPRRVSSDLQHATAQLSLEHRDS
Method in brief: as §1

[11] = biological target: T7, ETV3L (Homo sapiens, UniProt Q6ZN32 1-361); conditions: protein: recombinant; tags: N-terminal GST; dsDNA, one strand shown
T7 sequence: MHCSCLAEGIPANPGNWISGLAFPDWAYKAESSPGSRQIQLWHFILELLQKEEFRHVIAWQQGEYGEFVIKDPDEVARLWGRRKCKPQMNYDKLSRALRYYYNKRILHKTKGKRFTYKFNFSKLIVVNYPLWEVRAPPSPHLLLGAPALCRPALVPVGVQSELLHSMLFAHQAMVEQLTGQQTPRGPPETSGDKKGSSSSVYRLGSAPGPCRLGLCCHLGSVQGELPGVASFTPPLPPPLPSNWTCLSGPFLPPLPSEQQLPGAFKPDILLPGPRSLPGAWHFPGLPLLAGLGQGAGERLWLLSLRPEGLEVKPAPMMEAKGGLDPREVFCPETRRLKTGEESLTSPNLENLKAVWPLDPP
Method in brief: as §1

[12] = biological target: T8, ETS2 (Homo sapiens, UniProt P15036 1-469); conditions: protein: recombinant; tags: N-terminal GST; dsDNA, one strand shown
T8 sequence: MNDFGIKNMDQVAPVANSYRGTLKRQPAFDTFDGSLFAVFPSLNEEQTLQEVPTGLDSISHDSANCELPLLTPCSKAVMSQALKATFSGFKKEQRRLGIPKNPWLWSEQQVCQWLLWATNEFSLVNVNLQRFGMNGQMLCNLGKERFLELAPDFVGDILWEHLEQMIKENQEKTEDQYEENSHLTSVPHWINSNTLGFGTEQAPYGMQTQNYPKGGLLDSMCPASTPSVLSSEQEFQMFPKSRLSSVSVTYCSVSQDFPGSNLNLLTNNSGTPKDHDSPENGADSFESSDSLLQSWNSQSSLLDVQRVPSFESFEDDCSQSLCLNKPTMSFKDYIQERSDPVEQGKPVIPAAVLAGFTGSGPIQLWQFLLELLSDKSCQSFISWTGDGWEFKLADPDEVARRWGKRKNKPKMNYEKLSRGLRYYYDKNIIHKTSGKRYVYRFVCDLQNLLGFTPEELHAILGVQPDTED
Method in brief: as §1

[13] = biological target: T9, SPDEF (Homo sapiens, UniProt O95238 1-335); conditions: protein: recombinant; tags: N-terminal GST; dsDNA, one strand shown
T9 sequence: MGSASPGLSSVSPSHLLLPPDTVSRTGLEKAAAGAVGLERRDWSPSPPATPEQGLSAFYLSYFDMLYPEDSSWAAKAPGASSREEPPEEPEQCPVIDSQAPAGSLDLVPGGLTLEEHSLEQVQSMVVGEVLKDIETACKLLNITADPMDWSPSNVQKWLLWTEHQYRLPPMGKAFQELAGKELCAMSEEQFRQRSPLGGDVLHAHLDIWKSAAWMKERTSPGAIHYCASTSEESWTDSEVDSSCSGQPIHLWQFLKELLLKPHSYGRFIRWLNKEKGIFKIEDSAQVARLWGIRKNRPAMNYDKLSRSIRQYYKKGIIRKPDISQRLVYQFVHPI
Method in brief: as §1

[14] = biological target: T10, ETV7 (Homo sapiens, UniProt Q9Y603 1-341); conditions: protein: recombinant; tags: N-terminal GST; dsDNA, one strand shown
T10 sequence: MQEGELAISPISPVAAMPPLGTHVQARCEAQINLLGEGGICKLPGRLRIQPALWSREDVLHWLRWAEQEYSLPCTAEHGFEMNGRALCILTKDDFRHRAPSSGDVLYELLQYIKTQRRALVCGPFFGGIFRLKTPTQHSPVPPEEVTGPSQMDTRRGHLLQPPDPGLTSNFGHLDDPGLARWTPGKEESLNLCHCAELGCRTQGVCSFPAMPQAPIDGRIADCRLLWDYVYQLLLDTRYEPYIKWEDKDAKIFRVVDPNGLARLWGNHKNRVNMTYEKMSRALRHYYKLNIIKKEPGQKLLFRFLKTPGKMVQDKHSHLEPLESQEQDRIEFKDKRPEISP
Method in brief: as §1

[15] = biological target: T11, ELF5 (Homo sapiens, UniProt Q9UKW6-2 1-255); conditions: protein: recombinant; tags: N-terminal GST; dsDNA, one strand shown
T11 sequence: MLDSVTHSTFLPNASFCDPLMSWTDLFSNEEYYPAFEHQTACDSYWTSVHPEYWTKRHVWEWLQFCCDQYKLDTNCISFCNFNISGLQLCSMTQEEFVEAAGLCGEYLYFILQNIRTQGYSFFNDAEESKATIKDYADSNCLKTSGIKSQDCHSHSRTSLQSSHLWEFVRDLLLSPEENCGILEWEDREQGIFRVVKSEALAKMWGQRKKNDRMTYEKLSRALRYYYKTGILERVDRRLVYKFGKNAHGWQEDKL
Method in brief: as §1

[16] = biological target: ETV6 (Homo sapiens, UniProt P41212 1-452); conditions: protein: recombinant; tags: N-terminal GST; dsDNA, one strand shown
Method in brief: as §1

Chain of ELF4 (Q99607 whole entry): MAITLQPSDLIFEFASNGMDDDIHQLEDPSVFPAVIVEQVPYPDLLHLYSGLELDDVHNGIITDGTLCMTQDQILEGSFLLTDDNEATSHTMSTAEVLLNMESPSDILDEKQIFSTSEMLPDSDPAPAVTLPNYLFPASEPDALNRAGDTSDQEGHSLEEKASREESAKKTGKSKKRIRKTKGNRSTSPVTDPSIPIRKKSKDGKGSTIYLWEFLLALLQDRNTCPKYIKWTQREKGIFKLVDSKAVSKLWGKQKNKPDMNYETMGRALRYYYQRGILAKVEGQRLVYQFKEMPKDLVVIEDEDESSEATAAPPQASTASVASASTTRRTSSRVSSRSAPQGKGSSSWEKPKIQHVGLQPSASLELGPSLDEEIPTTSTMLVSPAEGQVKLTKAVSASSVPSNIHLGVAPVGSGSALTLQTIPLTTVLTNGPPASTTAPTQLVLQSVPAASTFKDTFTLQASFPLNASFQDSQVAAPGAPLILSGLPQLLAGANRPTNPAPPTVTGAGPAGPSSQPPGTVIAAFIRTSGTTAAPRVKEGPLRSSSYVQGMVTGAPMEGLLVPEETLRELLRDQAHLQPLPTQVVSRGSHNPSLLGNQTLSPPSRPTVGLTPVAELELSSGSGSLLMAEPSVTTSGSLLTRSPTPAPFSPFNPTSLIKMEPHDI
Chain of ETV5 (P41161 whole entry): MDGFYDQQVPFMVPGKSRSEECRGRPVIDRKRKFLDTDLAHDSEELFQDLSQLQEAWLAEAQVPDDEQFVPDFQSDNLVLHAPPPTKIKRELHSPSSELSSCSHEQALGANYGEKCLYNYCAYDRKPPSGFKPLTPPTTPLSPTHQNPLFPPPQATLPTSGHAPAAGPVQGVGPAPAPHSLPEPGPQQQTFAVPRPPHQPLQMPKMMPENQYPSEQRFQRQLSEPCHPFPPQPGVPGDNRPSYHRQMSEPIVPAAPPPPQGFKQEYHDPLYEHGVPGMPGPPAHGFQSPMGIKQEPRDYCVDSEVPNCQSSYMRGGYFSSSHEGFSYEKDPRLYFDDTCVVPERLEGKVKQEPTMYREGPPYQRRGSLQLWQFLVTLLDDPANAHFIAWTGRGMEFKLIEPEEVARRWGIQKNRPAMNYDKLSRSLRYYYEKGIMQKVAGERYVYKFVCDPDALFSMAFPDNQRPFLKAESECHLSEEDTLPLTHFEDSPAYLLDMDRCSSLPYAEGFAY
Chain of ETV6 (P41212 whole entry): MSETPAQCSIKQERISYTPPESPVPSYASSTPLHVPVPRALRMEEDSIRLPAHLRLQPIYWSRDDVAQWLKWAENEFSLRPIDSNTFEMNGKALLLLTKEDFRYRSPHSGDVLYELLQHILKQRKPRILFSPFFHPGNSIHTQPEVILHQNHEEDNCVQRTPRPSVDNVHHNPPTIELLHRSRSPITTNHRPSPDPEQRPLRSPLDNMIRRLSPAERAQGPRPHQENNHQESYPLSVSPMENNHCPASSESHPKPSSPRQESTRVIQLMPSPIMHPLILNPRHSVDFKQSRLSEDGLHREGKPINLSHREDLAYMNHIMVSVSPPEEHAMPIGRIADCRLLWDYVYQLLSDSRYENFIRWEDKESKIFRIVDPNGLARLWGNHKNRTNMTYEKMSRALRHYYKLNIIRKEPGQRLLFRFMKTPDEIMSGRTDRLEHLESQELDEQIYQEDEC
Chain of ETV1 (P50549 whole entry): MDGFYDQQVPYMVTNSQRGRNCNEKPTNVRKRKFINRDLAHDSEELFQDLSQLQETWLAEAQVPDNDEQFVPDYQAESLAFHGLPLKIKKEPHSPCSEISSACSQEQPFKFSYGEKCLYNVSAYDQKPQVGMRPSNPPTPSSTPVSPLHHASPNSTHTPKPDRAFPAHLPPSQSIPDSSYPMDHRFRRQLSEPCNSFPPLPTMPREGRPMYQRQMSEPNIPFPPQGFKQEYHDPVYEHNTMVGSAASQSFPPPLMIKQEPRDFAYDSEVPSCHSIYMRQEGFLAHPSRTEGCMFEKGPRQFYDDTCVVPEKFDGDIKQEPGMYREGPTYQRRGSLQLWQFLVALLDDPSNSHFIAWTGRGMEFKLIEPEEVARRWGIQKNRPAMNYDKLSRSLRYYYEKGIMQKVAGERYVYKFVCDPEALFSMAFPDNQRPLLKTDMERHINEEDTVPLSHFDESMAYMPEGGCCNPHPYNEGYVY
Chain of HSF1 (Q00613 whole entry): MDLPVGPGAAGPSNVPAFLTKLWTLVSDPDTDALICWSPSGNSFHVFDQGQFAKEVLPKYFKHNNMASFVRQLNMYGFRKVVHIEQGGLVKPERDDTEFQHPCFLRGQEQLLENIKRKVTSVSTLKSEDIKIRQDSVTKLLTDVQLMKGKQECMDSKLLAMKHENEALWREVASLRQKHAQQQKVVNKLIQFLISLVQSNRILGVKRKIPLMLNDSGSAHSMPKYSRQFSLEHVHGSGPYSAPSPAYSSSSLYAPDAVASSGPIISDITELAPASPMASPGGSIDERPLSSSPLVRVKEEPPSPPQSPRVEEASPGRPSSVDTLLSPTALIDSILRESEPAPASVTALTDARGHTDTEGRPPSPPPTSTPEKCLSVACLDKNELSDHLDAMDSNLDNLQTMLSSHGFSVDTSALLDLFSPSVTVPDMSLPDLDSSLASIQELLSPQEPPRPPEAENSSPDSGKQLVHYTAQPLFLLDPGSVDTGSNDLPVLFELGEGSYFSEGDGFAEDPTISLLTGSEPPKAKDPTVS

ACACGA
binding signal [1]: 1.1 fold enrichment (6-mer frequency, TF over GST control)
binding signal [2]: 1.15 fold enrichment (6-mer frequency, TF over GST control)
binding signal [3]: 1.02 fold enrichment (6-mer frequency, TF over GST control)
binding signal [4]: 1.11 fold enrichment (6-mer frequency, TF over GST control)
binding signal [5]: 1.2 fold enrichment (6-mer frequency, TF over GST control)
binding signal [6]: 1.16 fold enrichment (6-mer frequency, TF over GST control)
binding signal [7]: 1.08 fold enrichment (6-mer frequency, TF over GST control)
binding signal [8]: 1.01 fold enrichment (6-mer frequency, TF over GST control)
binding signal [9]: 1.1 fold enrichment (6-mer frequency, TF over GST control)
binding signal [10]: 1.15 fold enrichment (6-mer frequency, TF over GST control)
binding signal [11]: 1.04 fold enrichment (6-mer frequency, TF over GST control)
binding signal [12]: 1.08 fold enrichment (6-mer frequency, TF over GST control)
binding signal [13]: 1.03 fold enrichment (6-mer frequency, TF over GST control)
binding signal [14]: 1.11 fold enrichment (6-mer frequency, TF over GST control)
binding signal [15]: 1.03 fold enrichment (6-mer frequency, TF over GST control)
binding signal [16]: 1.06 fold enrichment (6-mer frequency, TF over GST control)
